The panel holds about 79,000 compounds, 15% with a hit somewhere; the sample as a whole holds those more often. No stated cut-off is given here; in the data, active means growth inhibition above about 70%; inactive means the rest. Where a SMILES comes first, the peptide text is derived from it. Bridges are numbered along the chain shown (N, C = ends). [ ]: non-standard residue; d: D form. The star is where a group is joined. ξ: configuration not given here. ξNMePhe(4-NMe2) = CNC(Cc1ccc(N(C)C)cc1)C(=O)O; Picolinoyl(3-OH) = O=C(c1ncccc1O)*; ξPip(4-oxo) = O=C1CCNC(C(=O)O)C1; Phg = N[CH](C(=O)O)c1ccccc1; Abu = CC[CH](N)C(=O)O
Legend:
[1] = NCI Yeast Anticancer Drug Screen. Data for the rad50 strain (AID 155);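 further: 0% = growth of vehicle-only cultures of the same strain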; conditions: S. cerevisiae rad50 strain growth inhibition; at 50.0 µM; stronger effect = higher value
In short: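 Cells are treated with compound, grown, and their growth is then scored against vehicle-only cultures of the same repair-deficient yeast strain.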

[2] = NCI Yeast Anticancer Drug Screen. Data for the mec2-1 strain (AID 157); conditions: S. cerevisiae mec2-1 strain, at 50.0 µM, stronger effect = higher value
In short: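 Yeast mec2-1 mutant treated with compound. Readout: growth inhibition vs vehicle controls.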

[3] = NCI Yeast Anticancer Drug Screen. Data for the sgs1 mgt1 strain (AID 161);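 further: 0% = growth of cultures given vehicle only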; conditions: S. cerevisiae sgs1 mgt1 strain, at 50.0 µM, stronger effect = higher value
In short: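 Test agents were incubated with a DNA-repair-mutant yeast strain. Growth was then read and compared against vehicle-treated controls.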

[4] = NCI Yeast Anticancer Drug Screen. Data for the cln2 rad14 strain (AID 165);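 further: 0% = growth equal to vehicle treated cultures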; conditions: S. cerevisiae cln2 rad14 strain, at 50.0 µM, stronger effect = higher value
In short: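 cln2 rad14 yeast strain; compound exposure; growth inhibition read vs vehicle controls.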

[5] = NCI Yeast Anticancer Drug Screen. Data for the bub3 strain (AID 167); conditions: S. cerevisiae bub3 mutant strain, at 50.0 µM, stronger effect = higher value
In short: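 Part of a panel of yeast mutants defective in DNA damage repair or cell cycle regulation. Each strain is grown with compound, and inhibition is calculated relative to solvent-treated cultures.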

[6] = NCI Yeast Anticancer Drug Screen. Data for the mlh1 rad18 strain (AID 175); conditions: S. cerevisiae mlh1 rad18 strain growth inhibition; at 50.0 µM; stronger effect = higher value
In short: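 Yeast w/ defined DNA-repair lesions; compound exposure; growth vs vehicle controls → % inhibition.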

Measured: growth inhibition

O=C(Cc1ccc(OCc2ccccc2)cc1)NCc1ccc2c(c1)OCO2
inactive: [1] 3.2% | [2] -5.5% | [3] -1.2% | [4] -10.8% | [5] 17.5% | [6] -9.5%

O=C(c1ccc(O)cc1)c1ccc(O)cc1
inactive: [1] 30.4% | [2] -6.6% | [3] 15.2% | [4] -49.1% | [5] -9.15% | [6] 17.2%

CCCCCC(C)(CC(=O)O)CC(=O)O
inactive: [1] -18.6% | [2] -15.3% | [3] -21.4% | [4] -27.8% | [5] 0.7% | [6] -15.4%

CNC(=O)c1ccccc1CC1(O)c2ccccc2Oc2ccccc21
inactive: [1] 0.4% | [2] -13.5% | [3] 9.05% | [4] 0.7% | [5] -9.25% | [6] -8.55%

COc1cc([C@@H]2c3cc4c(cc3[C@H](O)[C@H]3COC(=O)[C@H]23)OCO4)cc(OC)c1OC
inactive: [1] -4.8% | [2] -8.55% | [3] 9.05% | [4] 5.1% | [5] 3.6% | [6] 9%

C[C@@H](c1ccccc1)[C@@H](C(=O)O)c1ccccc1
inactive: [1] 8.3% | [2] 5.4% | [3] 8.3% | [4] -38.6% | [5] -5.65% | [6] 29.7%

Nc1ccccc1SC(CC(=O)c1ccccc1)c1c(Cl)cccc1Cl (configuration not stated)
inactive: [1] -11.5% | [2] -9.65% | [3] 2.1% | [4] 1.75% | [5] 2.85% | [6] 16.7%

CCC1NC(=O)C(NC(=O)c2ncccc2O)C(C)OC(=O)C(c2ccccc2)NC(=O)C2CC(=O)CCN2C(=O)C(Cc2ccc(N(C)C)cc2)N(C)C(=O)C2CCCN2C1=O (configuration not stated) (tested in a mixture with another compound) ({Picolinoyl(3-OH)}-T[Abu]P[ξNMePhe(4-NMe2)][ξPip(4-oxo)][Phg]; ester 1-C; configuration not given here)
inactive: [1] 19.4% | [2] -5.15% | [3] 3.3% | [4] 20.7% | [5] 9.45% | [6] -14.7%

O=C(O)CCCCNC(=O)c1ccccc1
inactive: [1] 19.6% | [2] -14.4% | [3] 3.25% | [4] 12.3% | [5] -4.8% | [6] 9.4%

COc1ccc(/C(C#N)=C2C=C/C(=N/O)c3ccccc3\2)cc1
inactive: [1] -5.15% | [2] 14.6% | [3] 8.75% | [4] -22.2% | [5] 9.25% | [6] 19.9%

CC(=O)OC(OC(C)=O)C1CCCO1 (configuration not stated)
inactive: [1] -5.75% | [2] -21.6% | [3] -2.1% | [4] 17.1% | [5] -2.95% | [6] 1.1%

COc1ccc(C)cc1OC
inactive: [1] 26.3% | [2] 12.9% | [3] 1.3% | [4] 0.6% | [5] -8.2% | [6] -5.65%

COc1ccc(-c2cc3c(nn2)-c2ccccc2C3=O)cc1
inactive: [1] 1.1% | [2] -16.7% | [3] -13% | [4] -10.4% | [5] -19.1% | [6] 5.45%

C#CCSc1nnnn1-c1ccc(Br)c(C)c1
inactive: [1] 14.8% | [2] 1.3% | [3] 34.5% | [4] 22.3% | [5] 32.6% | [6] 7.1%

O=C(O)CCC(NC(=O)OCc1ccccc1)C(=O)O (configuration not stated)
inactive: [1] -4.05% | [2] 2.55% | [3] -8.45% | [4] 9.55% | [5] -21.2% | [6] -5.15%

C=CCCCCCCCCCOC(C)=O
inactive: [1] -14.3% | [2] -41.1% | [3] -20.4% | [4] -9.5% | [5] -2.8% | [6] 8.25%

CCOC(=O)C(=O)C=P(c1ccccc1)(c1ccccc1)c1ccccc1
inactive: [1] -29.5% | [2] -22.4% | [3] -21.9% | [4] -8.9% | [5] -40.9% | [6] -24.2%

CCC(C)(C)C1CCC(O)CC1 (configuration not stated)
inactive: [1] 10.2% | [2] 6.6% | [3] 12.7% | [4] -53.5% | [5] -5.15% | [6] 1.5%

CC1=NN(c2ccccc2)C(=O)/C1=C\N1CC(=O)NC1=S
inactive: [1] -50.9% | [2] -46% | [3] -11.3% | [4] 5.45% | [5] -49% | [6] -30.4%

Nc1ncnc2[nH]ncc12
inactive: [1] -0.9% | [2] 25.5% | [3] 37% | [4] -2.6% | [5] 4.7% | [6] 14.1%

O=C(O)CCCC(=O)O
inactive: [1] -36.5% | [2] -0.7% | [3] -22.6% | [4] -21.4% | [5] -51.6% | [6] 4.5%

C[C@]12CC[C@@H]3c4ccc(OCC(=O)O)cc4CC[C@H]3[C@@H]1CCC2=O
inactive: [1] 16% | [2] 0.35% | [3] -18.7% | [4] -8% | [5] 5.6% | [6] 2.05%

C#C[C@H]1CCCCCC1O (some centres not stated)
inactive: [1] 13.1% | [2] 2% | [3] -1.35% | [4] 14.4% | [5] -6.75% | [6] 21.9%

COc1ccc(-c2cc(-c3cc(-c4ccc(OC)cc4)nc(N)n3)nc(N)n2)cc1
inactive: [1] -13% | [2] 4.45% | [3] -20.8% | [4] -2.65% | [5] -2.65% | [6] 9.8%

CCCNC(=O)c1ccc(S(N)(=O)=O)cc1
inactive: [1] -1.5% | [2] 1% | [3] -13.2% | [4] -4.55% | [5] 2.55% | [6] -0.25%

CCOC(=O)C1=C(Nc2ccc(Br)cc2)C(=O)N(CC)C1
inactive: [1] 12.7% | [2] 1.2% | [3] 33% | [4] 14.9% | [5] 42.7% | [6] 19.1%

CCCNc1ccc(C2=NCCCN2)cc1
inactive: [1] 0.55% | [2] -19.1% | [3] -3.9% | [4] 7.25% | [5] 17.5% | [6] -1.5%

Cn1cnc2nc(Cl)nc(Cl)c21
inactive: [1] 13.1% | [2] 23% | [3] 10.7% | [4] -0.05% | [5] 27.1% | [6] 11.2%

O=C(O)c1ccccc1NCc1ccco1
inactive: [1] -14.7% | [2] -40.9% | [3] 14% | [4] 7.85% | [5] -19.6% | [6] -5.7%

CCNCCCCNCCCCNCCCCNCCCCNCC
inactive: [1] -16.6% | [2] 4.25% | [3] -6.1% | [4] 11.2% | [5] 3.95% | [6] 6.7%

CC(=O)NC(N)=S
inactive: [1] 2.3% | [2] 3.75% | [3] -23.1% | [4] -3.05% | [5] -3.25% | [6] -7%

S=c1nn[nH]c2ccccc12
inactive: [1] 17.4% | [2] 22.6% | [3] 8.6% | [4] 8.1% | [5] 7.8% | [6] 8.25%

Nc1ccc(N=Nc2ccc(O)cc2)c(N)n1
inactive: [1] -15.7% | [2] -20.1% | [3] -16.7% | [4] 2.85% | [5] 22.7% | [6] -4.7%

CC1(C)N=C(N)N=C(N)N1c1ccc(Cl)cc1
inactive: [1] 19.7% | [2] 3.35% | [3] 0.4% | [4] -20.2% | [5] 3.85% | [6] 35.7%

O=c1[nH]nc(SC2CCCCC2)c(=O)[nH]1
inactive: [1] -12.1% | [2] -3.1% | [3] -11.9% | [4] -5.4% | [5] 4.85% | [6] -11.1%

Cc1cc2ccccc2c(O)c1C#N
inactive: [1] 32.5% | [2] 17.9% | [3] 6.3% | [4] -4.3% | [5] 1.3% | [6] 48.9%

CC(C)OC(C(=O)O)c1ccccc1 (configuration not stated)
inactive: [1] -18.2% | [2] 2.2% | [3] -3.65% | [4] 11.8% | [5] 1.05% | [6] 0%

N#Cc1ccc(NC(=O)Nc2cccc(C#N)c2)cc1
inactive: [1] -3.5% | [2] -12.3% | [3] -9.75% | [4] -15.1% | [5] -0.3% | [6] -15.6%

c1c(-c2cc(C3CC3)[nH]n2)n[nH]c1C1CC1
inactive: [1] -62% | [2] -0.25% | [3] -17.6% | [4] -16.4% | [5] 1.8% | [6] 2.35%

CN(C)c1ccc(C(c2ccc(O)cc2)c2ccc(N(C)C)cc2)cc1
inactive: [1] -10.4% | [2] -37.1% | [3] -17.9% | [4] -38.6% | [5] -3% | [6] -6.5%

COC1=CC(=O)c2nc(Cl)ccc2C1=O
inactive: [1] 29% | [2] 9.95% | [3] 35.2% | [4] -1% | [5] 11.8% | [6] 24.6%

CCCC[P+](c1ccccc1)(c1ccccc1)c1ccccc1
inactive: [1] 45.5% | [2] 40% | [3] 48.4% | [4] 37.2% | [5] 33.1% | [6] 65.2%
